# Assay results: PubChem BioAssay AID1159580 (chemical genetic matrix, 2015)
# Screen size: about 5,500 compounds; about 2,000 (36%) were called active. About 18% were inconclusive and are not listed. The list shows a part of the results. Values without a mark were called inactive. Cut-off read from the data, not from the text of the source: active = normalized growth mostly below about 0.91 (no sharp cut-off); inconclusive = no clear call, values can overlap the other calls; inactive = mostly above about 0.92.
# Test: chemical genetic growth profiling, strain panel (AID 1159580);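 note: tested at 20 µM; growth read once vehicle control cultures reached saturation at 30 °C; 1 = growth at the plate median or of vehicle wells; lower values mean less growth of the strain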
# Conditions: growth OD
compound,measurement,setting,value
O=[N+]([O-])O[C@H]1CO[C@H]2[C@@H]1OC[C@H]2O[N+](=O)[O-],normalized growth,"S. cerevisiae deletion strains, locus YJR043C, strain POL32, hits give low values",1.02
same,normalized growth,"S. cerevisiae deletion strains, locus YJR066W, strain TOR1, hits give low values",0.946
same,normalized growth,"S. cerevisiae deletion strains, locus YKL009W, strain mrt4, hits give low values",1.03
same,normalized growth,"S. cerevisiae deletion strains, locus YKL068W, hits give low values",1.01
same,normalized growth,"S. cerevisiae deletion strains, locus YKL085W, strain MDH1 (second series), hits give low values",1.01
same,normalized growth,"S. cerevisiae deletion strains, locus YKL085W, strain MDH1, hits give low values",1.01
same,normalized growth,"S. cerevisiae deletion strains, locus YKL160W, strain elf1, hits give low values",0.98
same,normalized growth,"S. cerevisiae deletion strains, locus YKL190W, strain CNB1, hits give low values",1.02
same,normalized growth,"S. cerevisiae deletion strains, locus YKR001C, strain vps1, hits give low values",1.02
same,normalized growth,"S. cerevisiae deletion strains, locus YKR026C, strain gcn3, hits give low values",0.993
same,normalized growth,"S. cerevisiae deletion strains, locus YKR091W, strain srl3, hits give low values",0.993
same,normalized growth,"S. cerevisiae deletion strains, locus YLL001W, strain dnm1, hits give low values",0.971
same,normalized growth,"S. cerevisiae deletion strains, locus YLL026W, hits give low values",1
same,normalized growth,"S. cerevisiae deletion strains, locus YLL041C, strain sdh2, hits give low values",0.998
same,normalized growth,"S. cerevisiae deletion strains, locus YLR027C, strain aat2, hits give low values",1.01
same,normalized growth,"S. cerevisiae deletion strains, locus YLR039C, strain RIC1, hits give low values",1.05
same,normalized growth,"S. cerevisiae deletion strains, locus YLR058C, strain SHM2, hits give low values",1.01
same,normalized growth,"S. cerevisiae deletion strains, locus YLR102C, strain apc9, hits give low values",1.01
same,normalized growth,"S. cerevisiae deletion strains, locus YLR113W, strain HOG1, hits give low values",0.926
same,normalized growth,"S. cerevisiae deletion strains, locus YLR221C, strain rsa3, hits give low values",0.995
same,normalized growth,"S. cerevisiae deletion strains, locus YLR258W, strain gsy2, hits give low values",0.995
same,normalized growth,"S. cerevisiae deletion strains, locus YLR262C, strain YPT6 (second series), hits give low values",1
same,normalized growth,"S. cerevisiae deletion strains, locus YLR262C, strain YPT6, hits give low values",1.02
same,normalized growth,"S. cerevisiae deletion strains, locus YLR268W, strain sec22, hits give low values",1.04
same,normalized growth,"S. cerevisiae deletion strains, locus YLR320W, strain mms22, hits give low values",0.979
same,normalized growth,"S. cerevisiae deletion strains, locus YLR330W, strain CHS5, hits give low values",1.01
same,normalized growth,"S. cerevisiae deletion strains, locus YLR342W, strain FKS1 (second series), hits give low values",1.04
same,normalized growth,"S. cerevisiae deletion strains, locus YLR342W, strain FKS1, hits give low values",0.995
same,normalized growth,"S. cerevisiae deletion strains, locus YLR357W, strain rsc2, hits give low values",0.983
same,normalized growth,"S. cerevisiae deletion strains, locus YLR370C, strain arc18, hits give low values",0.992
same,normalized growth,"S. cerevisiae deletion strains, locus YLR371W, strain rom2, hits give low values",1
same,normalized growth,"S. cerevisiae deletion strains, locus YLR384C, strain iki3, hits give low values",0.981
same,normalized growth,"S. cerevisiae deletion strains, locus YLR418C, strain cdc73, hits give low values",1.09
same,normalized growth,"S. cerevisiae deletion strains, locus YML016C, strain PPZ1, hits give low values",1.01
same,normalized growth,"S. cerevisiae deletion strains, locus YML032C, strain rad52, hits give low values",1.03
same,normalized growth,"S. cerevisiae deletion strains, locus YML120C, strain ndi1, hits give low values",0.966
same,normalized growth,"S. cerevisiae deletion strains, locus YML124C, strain tub3, hits give low values",1.02
same,normalized growth,"S. cerevisiae deletion strains, locus YMR058W, strain fet3, hits give low values",1
same,normalized growth,"S. cerevisiae deletion strains, locus YMR078C, strain ctf18, hits give low values",1.02
same,normalized growth,"S. cerevisiae deletion strains, locus YMR125W, strain sto1, hits give low values",0.996
same,normalized growth,"S. cerevisiae deletion strains, locus YMR129W, hits give low values",0.988
same,normalized growth,"S. cerevisiae deletion strains, locus YMR205C, strain PFK2, hits give low values",0.963
same,normalized growth,"S. cerevisiae deletion strains, locus YMR223W, strain ubp8, hits give low values",1.05
same,normalized growth,"S. cerevisiae deletion strains, locus YMR231W, strain pep5, hits give low values",1
same,normalized growth,"S. cerevisiae deletion strains, locus YMR307W, strain GAS1, hits give low values",1.05
same,normalized growth,"S. cerevisiae deletion strains, locus YNL067W, strain RPL9B, hits give low values",1.01
same,normalized growth,"S. cerevisiae deletion strains, locus YNL071W, strain lat1, hits give low values",0.996
same,normalized growth,"S. cerevisiae deletion strains, locus YNL128W, strain TEP1, hits give low values",1.03
same,normalized growth,"S. cerevisiae deletion strains, locus YNL183C, strain NPR1, hits give low values",0.955
same,normalized growth,"S. cerevisiae deletion strains, locus YNL209W, strain ssb2, hits give low values",0.994
same,normalized growth,"S. cerevisiae deletion strains, locus YNL233W, strain BNI4, hits give low values",1.01
same,normalized growth,"S. cerevisiae deletion strains, locus YNL248C, strain rpa49, hits give low values",1.01
same,normalized growth,"S. cerevisiae deletion strains, locus YNL250W, strain rad50, hits give low values",1.05
same,normalized growth,"S. cerevisiae deletion strains, locus YNL271C, strain bni1, hits give low values",1.01
same,normalized growth,"S. cerevisiae deletion strains, locus YNL298W, strain CLA4, hits give low values",1.03
same,normalized growth,"S. cerevisiae deletion strains, locus YNL307C, strain MCK1, hits give low values",1.02
same,normalized growth,"S. cerevisiae deletion strains, locus YNL322C, strain KRE1 (second series), hits give low values",0.979
same,normalized growth,"S. cerevisiae deletion strains, locus YNR049C, strain mso1, hits give low values",0.981
same,normalized growth,"S. cerevisiae deletion strains, locus YNR052C, strain pop2, hits give low values",1.02
same,normalized growth,"S. cerevisiae deletion strains, locus YOL006C, strain TOP1, hits give low values",1.01
same,normalized growth,"S. cerevisiae deletion strains, locus YOL012C, strain htz1",1.04
same,normalized growth,"S. cerevisiae deletion strains, locus YOL147C, strain pex11, hits give low values",1.02
same,normalized growth,"S. cerevisiae deletion strains, locus YOR001W, strain rrp6, hits give low values",1.01
same,normalized growth,"S. cerevisiae deletion strains, locus YOR061W, strain CKA2, hits give low values",1.01
same,normalized growth,"S. cerevisiae deletion strains, locus YOR069W, strain VPS5, hits give low values",1.01
same,normalized growth,"S. cerevisiae deletion strains, locus YOR070C, strain gyp1, hits give low values",1
same,normalized growth,"S. cerevisiae deletion strains, locus YOR080W, strain dia2, hits give low values",0.994
same,normalized growth,"S. cerevisiae deletion strains, locus YOR083W, strain WHI5, hits give low values",0.977
same,normalized growth,"S. cerevisiae deletion strains, locus YOR106W, strain vam3, hits give low values",1
same,normalized growth,"S. cerevisiae deletion strains, locus YOR136W, strain idh2, hits give low values",1.02
same,normalized growth,"S. cerevisiae deletion strains, locus YOR144C, strain elg1, hits give low values",1.02
same,normalized growth,"S. cerevisiae deletion strains, locus YOR184W, strain ser1, hits give low values",1.03
same,normalized growth,"S. cerevisiae deletion strains, locus YOR231W, strain MKK1, hits give low values",0.837 (active)
same,normalized growth,"S. cerevisiae deletion strains, locus YOR265W, strain rbl2, hits give low values",0.994
same,normalized growth,"S. cerevisiae deletion strains, locus YOR270C, strain vph1, hits give low values",1.02
same,normalized growth,"S. cerevisiae deletion strains, locus YOR290C, strain snf2, hits give low values",0.939
same,normalized growth,"S. cerevisiae deletion strains, locus YOR316C, strain cot1, hits give low values",1.01
same,normalized growth,"S. cerevisiae deletion strains, locus YPL051W, strain arl3, hits give low values",0.985
same,normalized growth,"S. cerevisiae deletion strains, locus YPL078C, strain atp4, hits give low values",0.979
same,normalized growth,"S. cerevisiae deletion strains, locus YPL106C, strain sse1, hits give low values",0.949
same,normalized growth,"S. cerevisiae deletion strains, locus YPL240C, strain hsp82, hits give low values",1
same,normalized growth,"S. cerevisiae deletion strains, locus YPL256C, strain CLN2, hits give low values",0.938
same,normalized growth,"S. cerevisiae deletion strains, locus YPR119W, strain clb2, hits give low values",1.02
same,normalized growth,"S. cerevisiae deletion strains, locus YPR141C, strain kar3, hits give low values",1.02
same,normalized growth,"S. cerevisiae deletion strains, locus YPR163C, strain tif3, hits give low values",1.01
same,normalized growth,"S. cerevisiae deletion strains, locus YPR167C, strain met16, hits give low values",1.02
same,normalized growth,"S. cerevisiae deletion strains, strain wtn01, hits give low values",1.05
same,normalized growth,"S. cerevisiae strains, strain wild type, hits give low values",1.02
